Source: PubChem BioAssay (NCI)
Compounds without any hit were thinned out: in the full panel of roughly 83,000, 20% have a hit.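 Compound tested at a single concentration for 48 hours in 96-well plates; a percent growth value below 10 was scored as active.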 Calls of active or inactive are those of the source.

Legend:
Experiment in all cases: NCI-60 one-dose screen, 48 h (100 = growth as untreated, 0 = no growth, -100 = all killed)
Settings in all cases: 10 µM
SR leukemia = tested on: SR leukemia
RPMI-8226 leukemia = tested on: RPMI-8226 leukemia
OVCAR-8 ovarian = tested on: OVCAR-8 ovarian
OVCAR-5 ovarian = tested on: OVCAR-5 ovarian
OVCAR-4 ovarian = tested on: OVCAR-4 ovarian
SK-OV-3 ovarian = tested on: SK-OV-3 ovarian
IGROV1 ovarian = tested on: IGROV1 ovarian
OVCAR-3 ovarian = tested on: OVCAR-3 ovarian
HS 578T breast = tested on: HS 578T breast
NCI/ADR-RES ovarian = tested on: NCI/ADR-RES ovarian

Measured: growth

Fc1cc(-c2ncc(-c3cc(F)c(F)c(F)c3)c(NC3CCCCCC3)n2)cc(F)c1F
inactive: SR leukemia 95.9% | RPMI-8226 leukemia 96.3% | OVCAR-8 ovarian 102% | OVCAR-5 ovarian 110% | OVCAR-4 ovarian 89.1% | SK-OV-3 ovarian 115% | IGROV1 ovarian 110% | OVCAR-3 ovarian 110% | HS 578T breast 102% | NCI/ADR-RES ovarian 106%

COc1cc(N=C2C(=O)N(Cc3ccccc3)c3ccccc32)cc(OC)c1OC
inactive: SR leukemia 74.5% | RPMI-8226 leukemia 38.4% | OVCAR-8 ovarian 96.6% | OVCAR-5 ovarian 95% | OVCAR-4 ovarian 98.8% | SK-OV-3 ovarian 101% | IGROV1 ovarian 86% | OVCAR-3 ovarian 84.4% | HS 578T breast 82.9% | NCI/ADR-RES ovarian 94.6%

CCN(CC)CCCOC(=O)Nc1ccccc1Cl
inactive: SR leukemia 101% | RPMI-8226 leukemia 97.3% | OVCAR-8 ovarian 111% | OVCAR-5 ovarian 110% | OVCAR-4 ovarian 115% | SK-OV-3 ovarian 111% | IGROV1 ovarian 123% | OVCAR-3 ovarian 124% | HS 578T breast 121% | NCI/ADR-RES ovarian 107%

c1ccc(CNc2nc(Nc3ccc(-c4nc5ccccc5[nH]4)cc3)c3cn[nH]c3n2)cc1
inactive: OVCAR-5 ovarian 41.1% | OVCAR-4 ovarian 25.7% | SK-OV-3 ovarian 10.8% | IGROV1 ovarian 36.2%
active: SR leukemia -13.8% | RPMI-8226 leukemia 2.15% | OVCAR-8 ovarian -12.5% | OVCAR-3 ovarian -38.1% | HS 578T breast -6.55% | NCI/ADR-RES ovarian 6.33%

CS(=O)(=O)Nc1ccc(OCc2nnc(-c3ccc(Cl)cc3)o2)c(F)c1
inactive: SR leukemia 81.2% | RPMI-8226 leukemia 87.9% | OVCAR-8 ovarian 98.1% | OVCAR-5 ovarian 99.5% | OVCAR-4 ovarian 82.1% | SK-OV-3 ovarian 88.8% | IGROV1 ovarian 104% | OVCAR-3 ovarian 107% | HS 578T breast 98.1% | NCI/ADR-RES ovarian 96.9%

COc1ccc(COC(=O)CC(C)C)cc1
inactive: SR leukemia 97.1% | RPMI-8226 leukemia 103% | OVCAR-8 ovarian 96.1% | OVCAR-5 ovarian 100% | OVCAR-4 ovarian 109% | SK-OV-3 ovarian 102% | IGROV1 ovarian 106% | OVCAR-3 ovarian 105% | HS 578T breast 104% | NCI/ADR-RES ovarian 98.8%

O=C(c1ccccc1)C(Sc1ccccc1)c1ccccc1 (stereo not given)
inactive: SR leukemia 49.2% | RPMI-8226 leukemia 81.7% | OVCAR-8 ovarian 86.8% | OVCAR-5 ovarian 96% | OVCAR-4 ovarian 78.7% | SK-OV-3 ovarian 103% | IGROV1 ovarian 83.8% | OVCAR-3 ovarian 109% | HS 578T breast 100% | NCI/ADR-RES ovarian 82.7%

COc1cc(-c2nc3cc(Cl)c(Cl)cc3[nH]2)ccc1OCC(=O)NN
inactive: SR leukemia 77.4% | RPMI-8226 leukemia 107% | OVCAR-8 ovarian 76.4% | OVCAR-5 ovarian 98.1% | OVCAR-4 ovarian 85.3% | SK-OV-3 ovarian 93.3% | IGROV1 ovarian 86.6% | OVCAR-3 ovarian 93% | HS 578T breast 95.1% | NCI/ADR-RES ovarian 87.8%

COCCOC(=O)NC(=O)Nc1ccc(/C(=N/O)c2ccc(Cl)cc2)cc1
inactive: RPMI-8226 leukemia 22.3% | OVCAR-5 ovarian 47.1% | OVCAR-4 ovarian 43.7% | IGROV1 ovarian 30.9% | HS 578T breast 34.4%
active: SR leukemia 8.7% | OVCAR-8 ovarian 4.12% | SK-OV-3 ovarian 4.2% | OVCAR-3 ovarian 0.755% | NCI/ADR-RES ovarian -3.69%

CCCCOCCOCCOCc1cc2c(cc1Br)OCO2
inactive: SR leukemia 100% | RPMI-8226 leukemia 99.2% | OVCAR-8 ovarian 97.8% | OVCAR-5 ovarian 95.5% | OVCAR-4 ovarian 105% | SK-OV-3 ovarian 96.5% | IGROV1 ovarian 89.6% | OVCAR-3 ovarian 111% | HS 578T breast 108% | NCI/ADR-RES ovarian 111%

CC(CNC(Cc1ccccc1)c1ccccc1)NC(Cc1ccccc1)c1ccccc1 (stereo not given)
active: SR leukemia -19.7% | RPMI-8226 leukemia -34.6%
inactive: OVCAR-8 ovarian 49.5% | OVCAR-5 ovarian 46.3% | OVCAR-4 ovarian 31.7% | SK-OV-3 ovarian 81.7% | IGROV1 ovarian 39% | OVCAR-3 ovarian 47.3% | HS 578T breast 75.2% | NCI/ADR-RES ovarian 50%

Nc1ncc(-c2ccc(C(F)(F)F)cc2)c(NC2CCCCCC2)n1
inactive: SR leukemia 60.3% | OVCAR-8 ovarian 19.4% | OVCAR-5 ovarian 53% | OVCAR-4 ovarian 20% | SK-OV-3 ovarian 76.1% | IGROV1 ovarian 58.6% | OVCAR-3 ovarian 14.5% | HS 578T breast 38.4% | NCI/ADR-RES ovarian 56.9%
active: RPMI-8226 leukemia -8.42%

C/C=C\COc1cc(C)c(Cl)cc1Cl
inactive: SR leukemia 107% | RPMI-8226 leukemia 99.7% | OVCAR-8 ovarian 99.4% | OVCAR-5 ovarian 108% | OVCAR-4 ovarian 94.7% | SK-OV-3 ovarian 112% | IGROV1 ovarian 107% | OVCAR-3 ovarian 116% | HS 578T breast 121% | NCI/ADR-RES ovarian 115%

CCOC(=O)Nc1ccc2c(c1)C(=O)N(CC)c1ccccc1O2
inactive: RPMI-8226 leukemia 12.4% | OVCAR-5 ovarian 74% | OVCAR-4 ovarian 43.7% | SK-OV-3 ovarian 23.2% | IGROV1 ovarian 32.1% | HS 578T breast 46%
active: SR leukemia 8.37% | OVCAR-8 ovarian 7.22% | OVCAR-3 ovarian -7.48% | NCI/ADR-RES ovarian 8.14%

CCCCC(=O)N(c1ccc(Nc2c3ccccc3nc3cc([N+](=O)[O-])ccc23)cc1)S(C)(=O)=O
active: SR leukemia 5.36%
inactive: RPMI-8226 leukemia 35% | OVCAR-8 ovarian 71.7% | OVCAR-5 ovarian 96.9% | OVCAR-4 ovarian 81% | SK-OV-3 ovarian 80% | IGROV1 ovarian 48.7% | OVCAR-3 ovarian 88.3% | HS 578T breast 88.3% | NCI/ADR-RES ovarian 101%

Fc1ccc(Nc2ccnc(N3CCN(c4ccnc5cc(Cl)ccc45)CC3)n2)cc1
inactive: SR leukemia 31% | RPMI-8226 leukemia 23.9% | OVCAR-8 ovarian 36.6% | OVCAR-5 ovarian 55.9% | OVCAR-4 ovarian 33.1% | SK-OV-3 ovarian 56% | IGROV1 ovarian 43.7% | OVCAR-3 ovarian 44.1% | HS 578T breast 61.4% | NCI/ADR-RES ovarian 44.1%

CCc1c(C)[nH]c(=O)c(C(N)=O)c1C#N
inactive: SR leukemia 91.7% | RPMI-8226 leukemia 105% | OVCAR-8 ovarian 104% | OVCAR-5 ovarian 109% | OVCAR-4 ovarian 115% | SK-OV-3 ovarian 100% | IGROV1 ovarian 107% | OVCAR-3 ovarian 116% | HS 578T breast 95.5% | NCI/ADR-RES ovarian 119%

CCN(CCCNC(=O)Cc1cc(=O)oc2cc(N(C)C)ccc12)CCNc1ccnc2cc(Cl)ccc12
inactive: RPMI-8226 leukemia 54.7% | OVCAR-8 ovarian 83.9% | OVCAR-5 ovarian 109% | OVCAR-4 ovarian 81.7% | SK-OV-3 ovarian 116% | IGROV1 ovarian 94% | OVCAR-3 ovarian 106% | HS 578T breast 98.3% | NCI/ADR-RES ovarian 109%
active: SR leukemia 1.46%

CCCN(CCC)CCCNC(=O)c1cc2c(-c3ccc(OC)c(OC)c3)nn(C)c2s1
inactive: OVCAR-5 ovarian 69.5% | OVCAR-4 ovarian 22.1% | SK-OV-3 ovarian 24% | IGROV1 ovarian 35.5% | HS 578T breast 11.5%
active: SR leukemia 4.41% | RPMI-8226 leukemia -10.5% | OVCAR-8 ovarian 4.29% | OVCAR-3 ovarian -10.1% | NCI/ADR-RES ovarian -8.48%

Cc1nc(N)sc1Sc1nc2ccc(Cl)cc2c(=O)n1-c1ccc(Oc2ccccc2)cc1
active: SR leukemia -44.8%
inactive: RPMI-8226 leukemia 68.1% | OVCAR-8 ovarian 75.2% | OVCAR-5 ovarian 87.9% | OVCAR-4 ovarian 40.9% | SK-OV-3 ovarian 104% | IGROV1 ovarian 101% | OVCAR-3 ovarian 91.3% | HS 578T breast 81.9% | NCI/ADR-RES ovarian 69.9%

C#CCNCCCN1C(=O)c2ccc3c4c(ccc(c24)C1=O)C(=O)N(CCCNCC#C)C3=O
inactive: RPMI-8226 leukemia 12.5%
active: SR leukemia -21.1% | OVCAR-8 ovarian -31.1% | OVCAR-5 ovarian -73.6% | OVCAR-4 ovarian -97.8% | SK-OV-3 ovarian -42.7% | IGROV1 ovarian -75.1% | OVCAR-3 ovarian -27.6% | HS 578T breast -22.9% | NCI/ADR-RES ovarian -32%

COc1cc(C2c3cc4c(cc3C(O)C(CO)C2CO)OCO4)cc(OC)c1OC (stereo not given)
inactive: RPMI-8226 leukemia 30.1% | OVCAR-8 ovarian 30% | OVCAR-5 ovarian 50.9% | OVCAR-4 ovarian 51% | SK-OV-3 ovarian 15.9% | IGROV1 ovarian 13.9% | NCI/ADR-RES ovarian 79.2%
active: SR leukemia 6.26% | OVCAR-3 ovarian -44.5% | HS 578T breast -8.11%

O=C(NC1CCN(Cc2ccccc2)CC1)c1cc(-c2ccncc2)nc2ccc(Cl)cc12
inactive: RPMI-8226 leukemia 21.9% | OVCAR-8 ovarian 18.4% | OVCAR-5 ovarian 75.3% | OVCAR-4 ovarian 27.6% | SK-OV-3 ovarian 53.1% | IGROV1 ovarian 32.3% | OVCAR-3 ovarian 15.5% | HS 578T breast 59.9% | NCI/ADR-RES ovarian 11.2%
active: SR leukemia 8.12%

Cc1cc(Cl)ccc1Nc1nc(C(F)(F)F)ccc1C(=O)N/N=C/c1ccccc1Cl
active: NCI/ADR-RES ovarian 8.31%
inactive: SR leukemia 66% | RPMI-8226 leukemia 50.5% | OVCAR-8 ovarian 21.7% | OVCAR-5 ovarian 30.8% | OVCAR-4 ovarian 29.2% | SK-OV-3 ovarian 10.4% | IGROV1 ovarian 21.6% | OVCAR-3 ovarian 16.3% | HS 578T breast 17.4%

COC(=O)C1(C(=O)OC)C2C(=O)C3C(C21)C3(C(=O)OC(C)(C)C)C(=O)OC(C)(C)C (stereo not given)
inactive: SR leukemia 113% | RPMI-8226 leukemia 93.8% | OVCAR-8 ovarian 104% | OVCAR-5 ovarian 102% | OVCAR-4 ovarian 101% | SK-OV-3 ovarian 121% | IGROV1 ovarian 109% | OVCAR-3 ovarian 114% | HS 578T breast 97.9% | NCI/ADR-RES ovarian 104%
